USP28 block: blocks human USP28 ubiquitin-rhodamine cleavage; Q96RU2; AID 1645857; 47,000 tested, 3% active; purified USP28, Ub-rhodamine cleavage fluorescence, 30 min; inhibition, % at 25 µM
USP30 inh: inhibitors of human USP30 deubiquitinase; purified USP30, Ub-rhodamine cleavage fluorescence; Q70CQ3; 47,000 tested, 5.3% active; inhibition, % at 25 µM; AID 1645860
USP8 block: blocks human USP8 ubiquitin-rhodamine cleavage | P40818 | purified USP8, Ub-rhodamine cleavage fluorescence, 30 min | inhibition, % at 20 µM | 47,000 tested, 4.2% active | AID 1645853
USP17 inh: blocks human USP17 ubiquitin-rhodamine cleavage; purified USP17, Ub-rhodamine cleavage fluorescence, 3 h; inhibition, % at 50 µM; 47,000 tested, 6.5% active; AID 1645855
USP10 block: inhibitors of human USP10 deubiquitinase; Q14694; purified USP10, Ub-rhodamine fluorescence, 60 min; inhibition, % at 20 µM; 47,000 tested, 1.1% active; AID 1645856
OTUD3 block: inhibitors of human OTUD3 deubiquitinase. 47,000 tested, 0.7% active. Q5T2D3. inhibition, % at 25 µM. purified OTUD3, Ub-rhodamine fluorescence, 2 h
Numbers without * were called inactive; nt = no result shown. A selection: hits, their analogues and other compounds. The true share with any hit is near 13%. Rule as the data show it: active = inhibition above about 30%; inactive = the rest.

SMILES	USP28 block	USP30 inh	USP8 block	USP17 inh	USP10 block	OTUD3 block
O=C(COc1ccc(Cl)cc1Cl)NCCCc1ccccc1	16	32*	-137	5	11	24
Cc1sc2ncn3c(=O)n(CC(=O)Nc4ccc(F)cc4)nc3c2c1C	5	14	10	2	-1	6
CC(NC(=O)[C@H](NC(=O)C1CCN(C(=O)[C@H](N)Cc2ccccc2)CC1)C(C)C)c1ccccc1 (some centres undefined)	7	31*	-48	1	-2	10
CCOc1ccc(C(=O)CSc2nnc(C)n2Cc2ccccc2)cc1	-3	-41	6	8	-5	-4
CS(=O)(=O)n1nc(NCc2ccc(F)cc2)nc1NCc1ccc(F)cc1	4	3	6	0	3	33*
Cc1nnc(NCc2cccnc2)c2c1nnn2Cc1ccccc1Cl	18	60*	-25	-2	7	-1
Nc1ccccc1SCc1noc(-c2cccs2)n1	73*	-11	-18	-8	-1	-1
O=C(c1cc(C2CC2)[nH]n1)N1CCCCC1	12	8	22	17	1	15
c1ccc2c(c1)CCc1c-2nc2ccccc2c1N1CCOCC1	2	-95	83*	72*	-3	-21
CC(=C/C(C)C/C=C/C(C)=C/C(C)C(=O)C(C)C(O)C(C)C/C(C)=C/C(=O)O)/C=C/C1OC(=O)C=CC1C (centres undefined)	1	-23	2	20	3	-4
O=C(NCc1ccccc1Cl)c1ccc(-c2ccc(N3CCCC3)nn2)cc1	6	-47	-8	42*	5	-18
CC(C)OCCCN1C(=O)c2[nH]nc(-c3ccccc3O)c2C1c1cccc(Cl)c1 (centres undefined)	4	5	55*	27	25	9
Cc1cccc(S(=O)(=O)N2CCC3(C2)C(=O)Nc2ccccc23)c1 (centres undefined)	-20	-27	-29	-4	-5	-14
N#Cc1cccc(NC(=O)/C=C/c2cccc3ccccc23)c1	4	-15	29	35*	-3	-3
Cc1cc(NC(=O)CSc2nnc(-c3cccc(Cl)c3)o2)no1	3	13	2	49*	-1	4
Cc1ccc(CNC(=O)CCN2C(=O)c3cccnc3Sc3ccccc32)cc1	-13	-8	-1	-5	-3	-3
Cc1nc(C)n(CC2CCCCN2Cc2nnsc2Cl)n1 (centres undefined)	-17	-25	-33	nt	-1	-7
C/C=C/[C@@H]1C=C[C@@H]2C[C@H](C)CC[C@H]2[C@]1(C)C(O)=C1C(=O)N[C@@H](CO)C1=O	17	17	5	22	10	19
COc1ccc2c(c1)CCc1c-2n[nH]c1C(=O)N1CCC(C)CC1	11	23	21	11	0	9
CCc1cc2c(=O)n(Cc3ccco3)c(SCC(=O)Nc3ccccc3O)nc2s1	13	44*	11	nt	20	6
COc1ccc(NC(=O)COc2ccc(C(=O)c3ccccc3)cc2)c(OC)c1	-3	24	-4	12	9	2
O=C(O)C1CCCN1S(=O)(=O)c1cccc2cccc(Cl)c12 (centres undefined)	-7	-47	6	-16	-1	0
COc1cccc(C(=O)N2c3ncnn3C(c3ccccc3)CC2c2ccccc2)c1 (centres undefined)	-1	24	22	4	6	0
CC1(C(=O)NC2CCCC2)CCC(=O)N1c1ccc(F)cc1F (centres undefined)	0	-2	-83	5	2	-3
O=C(Cn1cncc(-c2nc(-c3ccccc3)cs2)c1=O)Nc1ccc(F)cc1F	-10	-40	41*	15	2	9
Cc1cccc(NC(=O)Nc2nnc(N3CCCC(C)C3)s2)c1 (centres undefined)	-6	18	-3	-4	1	-5
Cc1n[nH]c(C)c1CC(=O)NCCc1ccccc1Cl	0	0	-1	-2	0	2

Screening results as filed in PubChem.
